Whole data set: some 110,000 compounds, median “z-score” near -0.1, cut for the highest 2% near 2. Shown is part of a subset that was picked to be rich in the highest values. The source made the active and inactive calls.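 The calls were made as follows: active = z-score in the third read window above 3 or below -3; inactive = the rest.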

Metabotropic glutamate receptor 8 (Rattus norvegicus), sequence (P70579 whole entry, looked up): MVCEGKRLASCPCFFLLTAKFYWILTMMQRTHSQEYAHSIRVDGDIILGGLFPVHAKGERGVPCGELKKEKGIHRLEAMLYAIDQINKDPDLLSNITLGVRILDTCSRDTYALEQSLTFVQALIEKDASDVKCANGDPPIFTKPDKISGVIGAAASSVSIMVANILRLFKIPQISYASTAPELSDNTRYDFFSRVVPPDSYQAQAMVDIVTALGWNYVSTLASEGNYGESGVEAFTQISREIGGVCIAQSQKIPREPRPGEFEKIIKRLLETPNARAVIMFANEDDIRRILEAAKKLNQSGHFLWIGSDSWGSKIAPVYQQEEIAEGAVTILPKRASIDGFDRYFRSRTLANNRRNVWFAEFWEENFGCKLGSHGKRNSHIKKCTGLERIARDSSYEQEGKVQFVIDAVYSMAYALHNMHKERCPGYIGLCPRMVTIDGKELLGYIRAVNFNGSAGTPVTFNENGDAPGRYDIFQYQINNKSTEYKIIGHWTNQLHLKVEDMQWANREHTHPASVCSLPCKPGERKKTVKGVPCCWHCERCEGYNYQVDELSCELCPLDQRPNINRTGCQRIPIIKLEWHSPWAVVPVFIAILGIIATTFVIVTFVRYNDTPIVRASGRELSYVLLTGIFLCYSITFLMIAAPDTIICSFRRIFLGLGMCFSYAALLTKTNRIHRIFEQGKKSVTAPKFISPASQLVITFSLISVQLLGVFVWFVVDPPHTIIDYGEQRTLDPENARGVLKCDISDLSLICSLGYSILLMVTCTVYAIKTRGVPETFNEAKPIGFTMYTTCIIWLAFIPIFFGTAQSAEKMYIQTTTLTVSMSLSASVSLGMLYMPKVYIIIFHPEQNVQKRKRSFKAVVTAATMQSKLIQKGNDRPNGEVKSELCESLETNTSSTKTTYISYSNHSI

This test concerns the target Metabotropic glutamate receptor 8 (Rattus norvegicus) (UniProt P70579). Briefly: rat mGluR8 modulators via GIRK flux, primary screen, cell-based, thallium flux, HTS (AID 488969). The following applies: HEK293 rat mGluR8, GIRK (G protein-gated inwardly rectifying potassium channel) thallium flux, FluoZin2; at 10 µM; stronger effect = higher value; submaximal glutamate (EC20) added with thallium.
The molecule `CCc1ccc2[nH]c(=O)c(C(c3nnnn3Cc3ccco3)N3CCC(C)CC3)cc2c1` (stereo unspecified) returned a z-score of -0.27.
Take `COc1ccccc1NC(=O)c1ccc(NC(=O)COC(=O)CC(NC(=O)c2ccccc2Cl)c2ccccc2)cc1` (stereo unspecified): the z-score was -0.112.
The molecule `COc1ccccc1N1C(N)=NC(N)=NC1(C)C` displayed a z-score of -0.0746.
In the case of `COc1ccc(Nc2ccc(S(=O)(=O)N3CCCCCC3)cc2[N+](=O)[O-])cc1` it was 0.571.
In the case of `CCC1(C)Cc2c(sc3c2c(=O)n(-c2ccccc2)c(=O)n3C)CO1` (stereo unspecified) it was -0.673; in that of `COc1ccccc1-n1c(CCn2nc(C)c(Br)c2C)n[nH]c1=S`, -0.472.
With `COc1ccc(C2Nc3ccccc3C(=O)N2Cc2ccco2)cc1COc1ccc(F)cc1` (stereo unspecified), the z-score came out at -0.406.
Take `CC1=NN(C(=O)COc2ccc(C)c(C)c2)C(O)(c2ccc(Cl)cc2)C1` (stereo unspecified): the z-score was -0.32.
Take `Cn1sc(NC(=O)c2ccc(Cl)cc2)nc1=O`: the z-score was 0.266.
In the case of `CN1CCN(c2ncnc3c2cnn3-c2ccc(Cl)cc2)CC1` it was 0.276; in that of `Fc1ccc(NC(=S)NCCc2ccccc2)c(F)c1F`, 2.71.
Molecule `Cc1noc(NS(=O)(=O)c2ccc(NC(=O)CS(=O)(=O)c3ccccc3)cc2)c1C` showed a z-score of 0.155.
Regarding `Clc1ccc2c(c1)CCc1cccnc1C2=C1CCNCC1`, the z-score came to 2.74.
Then `COc1ccc(C)c(S(=O)(=O)Nc2ccc(OCC(=O)O)cc2)c1`, with 0.2.
On to `Cc1cc(-c2n[nH]c(=S)n2/N=C/c2cccs2)n[nH]1`, for which the z-score was -0.233.
With `CCCCN(Cc1ccccc1)S(=O)(=O)c1cc(Br)cc2c1N(C(C)=O)C(C)C2` (stereo unspecified), the z-score was 2.82.
In turn, `CC1(C)CC(=O)c2c(nn(-c3ccccc3)c2N)C1` returned a z-score of -0.372.
Turning to `CCN1CCN(C(=O)c2cc3sccc3n2CC(=O)c2ccccc2)CC1`, the z-score is -0.119.
Turning to `O=C(Nc1ccc2c(c1)OCCO2)C1CCN(c2cnccn2)CC1`, the z-score came to 2.51.
In the case of `O=C(Cc1ccccc1)NC(NNc1ccccc1)(C(F)(F)F)C(F)(F)F` it was -0.447; in that of `Cc1c(/C=N/NC(N)=O)c2ccccn2c1C(=O)c1ccc(F)cc1`, -0.327; in that of `COC(=O)c1ccccc1NC(=S)NC(=O)COc1ccc(C)cc1`, 2.28.
Take `Cc1ccc(NC(=S)N/N=C/c2c(C)nn(-c3ccccc3)c2N2CCCC2)cc1`: the z-score was 0.376.
`COCCSc1nnc(NC(=O)Cc2cccs2)s1` registered a z-score of 0.124.
As for `C=CCn1c(SCC(=O)Nc2ccc3c(c2)OCO3)nc2ccccc2c1=O`, the z-score amounted to 0.212.
As to `CCOC(=O)C1CCCN(C(=O)COc2ccccc2O)C1` (stereo unspecified), the z-score came out at 0.0285.
As for `COc1ccc(-c2cn3c(C)c(C(=O)N4CCN(c5ccc(F)cc5)CC4)sc3n2)cc1`, the z-score was 0.116.
The molecule `Cc1ccc(C)c(NC(=S)NNC(=O)c2ccc(Br)o2)c1` yielded a z-score of 0.537.
In the case of `COc1ccc(/C=C2\CCCc3c2nc2ccccc2c3C(=O)OCC(=O)c2c(N)n(C)c(=O)n(C)c2=O)cc1` it was -0.224; in that of `CN(CCC#N)C(=O)Cn1nc(Cc2ccncc2)c2ccccc2c1=O`, 1.89.
In turn, `O=C(CN1C(=O)C2CC=CCC2C1=O)Nc1nnc(SCc2ccc(Cl)cc2)s1` (stereo unspecified) came in with a z-score of -0.31.
For the molecule `O=C(NN=C1c2ccccc2-c2ccccc21)c1ccccc1Br`, the z-score is 5.82 (active).
Turning to `COc1cc(CNc2nc3ccccc3n2C)cc(OC)c1OC`, the z-score amounted to -0.245.
In the case of `CC(c1ccccc1)N1C(=O)c2ccc(C(=O)NCc3ccco3)cc2C1=O` (stereo unspecified) it was -0.54; in that of `CCOC(=O)CSc1nc(C)c2cc(OC)ccc2n1`, 6.89 (active).
In the case of `COc1cccc(CNCCSc2nnnn2C)c1OC` it was 0.709; in that of `CCN(C(=O)CN1CCN(c2ccccc2)CC1)c1c(N)n(Cc2ccccc2)c(=O)[nH]c1=O`, -0.349.
`CCc1ccc(N2CC(C(=O)Nc3ccc(C)c(S(=O)(=O)N4CCOCC4)c3)CC2=O)cc1` (stereo unspecified): the z-score is 0.319.
In the case of `O=[N+]([O-])c1ccc(NC(=S)NCCc2ccccc2)cc1` it was 2.91; in that of `COc1ccc(-c2cc3nc(C4CCN(C(=O)OC(C)(C)C)CC4)c(C(=O)O)cn3n2)cc1`, -0.691; in that of `Cc1c(NC(=O)N(C)C)c(=O)n(-c2ccccc2)n1C`, -0.0915.
Then `COc1nc(-c2ccccc2)ccc1-c1noc(-c2ccccc2F)n1`, with 0.0977; and `CCOC(=O)CN1NC2(CCC(C(C)(C)C)CC2)NC1=S` (stereo unspecified), with 2.66.
`COc1ccc2cc(Br)ccc2c1CC(=O)NC(C)(C)C` came in with a z-score of -0.349.
For the molecule `COc1ccc(OC)c(NC(=O)CSCc2cnn(-c3ccccc3)c2-n2cccc2)c1`, the z-score is 0.126.
For the molecule `CCOC(=O)c1c(NC(=S)Nc2cccc(C)c2)sc2c1CC(C)(C)SC2`, the z-score is 0.0638.
As for `CC1(C)Cc2nc3[nH]c(=S)n(-c4ccccc4)c(=O)c3cc2CO1`, the z-score stood at -0.126.
Consider `Cc1cc(Nc2ccc(Cl)cc2)nc(NCc2ccccc2)n1`, for which the z-score was -0.173.
`O=C(Nc1ccc(N2CCCC2)c(Cl)c1)c1ccc2c(c1)OCCO2` returned a z-score of 2.58.
As to `CCCn1nnc(NC(=O)c2ccc(Cl)cc2Cl)n1`, the z-score was -0.0896.
For the molecule `S=c1nc[nH]c2c1sc1nc(-c3ccccc3)c3c(c12)CCCC3`, the z-score is 7.83 (active).
On to `CCN1CCN(CCCNC(=O)c2cc3c(=O)[nH]c4ccccc4c3s2)CC1`, for which the z-score is 0.477.
Then `CCc1cc2c(=O)[nH]c(Cc3ccccc3)nc2s1`, with -0.371.
Regarding `CCn1ncc(/C=C/C(=O)Nc2c(C)nn(CC)c2C)c1C`, the z-score is -0.306.
In the case of `CCC(=O)NC(=S)NNC(=O)c1ccc([N+](=O)[O-])cc1` it was 0.17; in that of `C=CCN1C(=O)/C(=C2/Sc3ccccc3N2CCCS(=O)(=O)O)SC1=S`, -0.352; in that of `CNC(=S)NN(c1ccccc1)c1ccccc1`, -0.0349.
Regarding `O=C(NCCC1=CCCCC1)C(=O)NCc1ccccc1`, the z-score was -0.143.
As to `Cc1ccc(C)c(OCC(O)CN2C(C)CCCC2C)c1` (stereo unspecified), the z-score was 3.05 (active).
Then `CCOC(=O)c1cc2n(c1/N=C/N(C)C)-c1ccccc1C2=O`, with -0.437; and `CCCCn1c(N)c(-c2nc3ccccc3s2)c2c([N+](=O)[O-])nn(C)c(=O)c21`, with 1.31; and `Cc1c(C(=O)O)[nH]c2c1C(=O)CC(c1ccc(Cl)cc1)C2` (stereo unspecified), with 5.28 (active).
In the case of `O=C(CN1CCCC1)N1c2ccccc2Sc2ccccc21` it was -0.191; in that of `Cc1ccc(C(=O)c2ccccc2C(=O)O)c(O)c1`, 0.0184.
Take `Cc1ccn2c(NC3CCCCC3)c(C(C)C)nc2c1`: the z-score turned out to be 2.52.
Then `COc1ccc(C)cc1C1=Nc2ccccc2C1(C)C`, with -0.42.
Consider `NS(=O)(=O)c1ccc(CCNC(=O)CNC(=O)C2CCCCC2)cc1`, for which the z-score was -0.063.
For the molecule `CN(C)c1ccc(CN(C(=O)COc2ccccc2)C2CCS(=O)(=O)C2)cc1` (stereo unspecified), the z-score stood at -0.709.
Then `CCCNC(=O)Cn1cnc2sc(C(=O)N3CCN(c4ccc(F)cc4)CC3)c(C)c2c1=O`, with -0.159.
As to `CCCN1C2CCCC1CC(NC(=O)Nc1ccc(C(C)C)cc1)C2` (stereo unspecified), the z-score is 0.407.
Regarding `CC(=O)c1c(C)nn(C(C)CC(=O)O)c1C` (stereo unspecified), the z-score was -0.0267.
Then `O=C(Nc1nnc(CSCc2ccc(F)cc2)s1)c1ccc([N+](=O)[O-])cc1`, with 2.51; and `COc1ccc(NC(=O)C(Sc2ccccc2)c2ccccc2)c(OC)c1` (stereo unspecified), with 2.25; and `COc1ccc(OC)c(C2c3c(oc4ccccc4c3=O)C(=O)N2CCCN(C)C)c1` (stereo unspecified), with -0.648.
In the case of `O=C(NCc1ccc(Cl)cc1)C(=O)NCC1OCCN1C(=O)c1cccs1` (stereo unspecified) it was -0.152; in that of `O=C1c2ccccc2C(=O)N1CCn1c(=O)oc2ccccc21`, 1.56; in that of `CCOc1c2ccc(C(=O)NCCc3ccc(C)cc3)cc2nn1CC`, -0.287.
Take `C=CCn1c(Oc2cc(C)ccc2C)nc2c1c(=O)n(C)c(=O)n2C`: the z-score was found to be 0.128.
With `Cc1ccc2nc(-c3ccc(NC(=S)NC(=O)C(C)C)cc3)sc2c1`, the z-score was -0.127.
Molecule `Cc1ccc(-n2[nH]c(C)c(C=Nc3ccc(S(=O)(=O)Nc4nccs4)cc3)c2=O)cc1` yielded a z-score of -0.363.
In turn, `O=C(COc1ccc([N+](=O)[O-])cc1)NCCC1=CCCCC1` returned a z-score of -0.0621.
`CCOC(=O)N1CCN(C(=O)C2CCN(S(=O)(=O)c3ccccc3)CC2)CC1` gave a z-score of -0.151.
The molecule `COc1ccc(OC)c(NC(=O)CSc2nc3c(c(=O)n(C)c(=O)n3C)n2C)c1` yielded a z-score of -1.15.
Take `CC(C)c1nc2cc3ccccc3cc2[nH]1`: the z-score is 0.396.
Then `COc1ccccc1N1C(=O)C2ON(c3ccccc3)C(c3ccc(N(C)C)cc3)C2C1=O` (stereo unspecified), with 0.0686; and `COc1ccc(NC(=S)NNC(=O)c2ccccc2OC(F)F)cc1`, with 0.204; and `Cn1c2ccccc2c2cc(C(=O)NNS(=O)(=O)c3ccc(F)cc3)sc21`, with 5.09 (active).
Then `O=C(CCSc1ccc(Cl)cc1)N1CCOCC1`, with -0.207; and `CCOC(=O)CSc1n[nH]c(NC(=O)c2cccc(C)c2)n1`, with 2.67.
Then `CC(=O)c1ccc(NC(=O)C2CCCN2S(=O)(=O)c2cccc3cccnc23)cc1` (stereo unspecified), with -0.24.
Consider `CCn1c2ccccc2c2nnc(SCC(=O)OCN3C(=O)c4ccccc4C3=O)nc21`, for which the z-score came to -0.087.
`O=S(=O)(c1ccc(S(=O)(=O)N2CCCC2)cc1)N1CCCCCC1`: the z-score is 0.224.
For `CC(C)Cn1c(N)c(C(=O)CSc2ccccc2)c(=O)n(C)c1=O`, the z-score is -0.216.
Molecule `C/C(=C\C(=O)c1ccc(Br)cc1)NCc1ccccc1` yielded a z-score of -0.0992.
Regarding `COC(=O)CSc1nc(N)c(C#N)c(-c2ccco2)c1C#N`, the z-score is -0.328.
`S=C(N/N=C/c1ccc(Cl)cc1)N1CCOCC1`: the z-score was 11.9 (active).
The molecule `CN(/N=C/c1cccnc1)c1cnn(-c2ccc(F)c(Cl)c2)c(=O)c1Cl` gave a z-score of -0.0102.
As to `Cc1ccc(-n2nc(CN3CCOCC3)c(-c3ccccc3)c2N)c(C)c1`, the z-score was -0.0359.
On to `CC(=O)c1cnc(N(C)C)s1`, for which the z-score was 0.141.
The molecule `O=S(=O)(c1ccc(N2CCC(c3ccc(Cl)cc3)=N2)cc1)N(CCO)CCO` displayed a z-score of -0.748.
Take `COc1ccc2cc(C(=O)Nc3ccccc3)sc(=O)c2c1OC`: the z-score was 4.25 (active).
In the case of `CC(C)CC(C(=O)O)N(Cc1ccccc1)Cc1ccccc1` (stereo unspecified) it was -0.132.
On to `COc1ccc(N2C(=O)C3C4C=CC(CC4)C3C2=O)c([N+](=O)[O-])c1` (stereo unspecified), for which the z-score is -0.215.
Then `CCOC(=O)c1sc(NN=C(C(=O)OC)C(=O)OC)c(C(=O)OCC)c1C`, with 2.57.
Consider `Cc1ccc([N+](=O)[O-])cc1NC(=S)NC(=O)C(C)(C)C`, for which the z-score was 0.72.
Then `CN(C)CCCN1C(=O)CSC1c1ccccc1` (stereo unspecified), with -0.244.
